The full list was thinned out, with hits kept by preference.
Pf Dd2 growth – inhibitors of Plasmodium falciparum Dd2 growth; P. falciparum Dd2 growth, SYBR Green, 72 h; Potency, µM (top dose mostly 28.9 µM), for the others: top-dose activity, negative = inhibition, actives largely listed as inhibitors; 120,000 compounds, 4.3% hits; AID 1347417; active = well fitted inhibition curve with a large enough effect;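 note: plate controls were DMSO vehicle for no effect and reference drug for full effect; nearly all actives have a fitted effect of over 65% in size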
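Readout: SYBR Green fluorescence, 485 nm excitation, 535 nm emission, after ~16 h lysis at 37C. Before that, Dd2-infected red cells (2.5% hematocrit) grew 72 h with compound, 29 uM top final concentration.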
* = called active by the depositor; i = inactive; [ ] = remark or other dose. Potency is the fitted concentration of half-maximal effect.

SMILES	Pf Dd2 growth
COc1ccc(C(=O)N[C@@H]2CCC[C@@H]2C(=O)NCCCn2cccn2)cn1	19%
COCc1ccc2c(c1)c(OC(C)(C)C(=O)NC1CCOCC1)nn2Cc1ccccc1	i
COCC(=O)NC[C@H]1O[C@H](Cc2cc(-c3ccc(F)cc3)on2)CC[C@@H]1O	14µM*
Cc1ccc(N2CC(c3noc(-c4ccccc4C)n3)CC2=O)cc1 (stereo not drawn)	11%
CCN(CCCNC(=O)c1nn(-c2ccc(OC)cc2)c(=O)c2c1c1ccccc1n2C)c1cccc(C)c1	22%
CC(=O)N1CCCN(CC[C@H]2CN(C(=O)c3ccccc3)CC[C@H]2CC(=O)O)CC1	i
Cc1ccc(NC(=O)N2CCN(c3nnnn3-c3ccccc3)CC2)cc1F	-29%
COCCN1C(=O)c2ccccc2C(C(=O)Nc2ccc(C)cc2Cl)C12CCCC2 (stereo not drawn)	i
Cn1cccc1C(=O)N1CCCN(S(=O)(=O)c2ccccc2)CCC(=O)NCC1	-11%
O=C(NCCSc1ccccc1)[C@H]1CNC[C@@H](C(=O)N2CCOCC2)C1	13%
COc1ccc(OC)c(S(=O)(=O)N[C@H]2CO[C@H]3[C@@H]2OC[C@H]3OC(=O)Nc2ccc(Oc3ccccc3)cc2)c1	-24%
CC(C)c1csc(CN2CC[C@@H](c3ccc4c(c3)OCO4)[C@H](O)C2)n1	-14%
CC(C)CNC(=O)C1Cn2cccc2C(=O)N1Cc1cccnc1 (stereo not drawn)	7.9µM*
O=C(CSc1nc2c([nH]c3ccccc32)c(=O)n1-c1ccccc1)Nc1ccccc1C(F)(F)F	28%
COCC(=O)NCC1(COc2cccnc2)C[C@@H](O)[C@@H](O)C1 (stereo partly drawn)	16%[44.1 µM]
Cc1ccc(-n2c(C3CCN(C(=O)c4cc(C)cc(C)c4)CC3)n[nH]c2=O)cc1	i
CC(=O)N1CCC2(CC1)CC(=O)N(c1ccccc1)c1ccccc1O2	-8%
O=C(c1ccco1)N1CCN(C(=O)c2cnn(-c3cccc(F)c3)c2C2CCNCC2)CC1	2%
COc1ccc(N2CCN(c3ncnc4c3cnn4C)CC2)cc1	i
CCCN(CCC)CCCNC(=O)C1CCN(S(=O)(=O)CC)CC1	61%
CCc1cccc(C)c1NC(=O)c1cc(S(=O)(=O)N2CCN(c3ccccc3)CC2)ccc1F	21%
CC[C@@H]1[C@H](NC(=O)c2cccc(N3CCS(=O)(=O)CC3)c2)[C@@H]2CCO[C@H]12	-3%
CC1=C[C@@H](CNC(=O)c2ccccc2)[C@H](C(C)C)C[C@H]1Cc1nnc(-c2cncn2C)o1	-6%[44.1 µM]
CC(C)(O)C#Cc1ccc(CN2CC[C@@H](c3ccc(F)cc3)[C@H](O)C2)s1	i
Cc1cnc(CC2CCN(C(=O)CCc3nc4ccccc4s3)CC2)n1CC1CC1	-14%
SMILES	Pf Dd2 growth
COc1cccc(-c2nc(C3CC(=O)N(C4CCCCC4)C3)no2)c1 (stereo not drawn)	39%
CCN(CC)C(=O)C(NC(=O)c1ccc(OC)cc1)C1CCN(C(C)=O)CC1 (stereo not drawn)	11%
COc1ccc(OC)c(CNC(=O)C2CCCN(c3ncnc4onc(-c5ccc(F)cc5)c34)C2)c1 (stereo not drawn)	-18%
CC(C)n1cc2cc(C(=O)NCCc3cccs3)sc2c1	i
CCC(C(=O)N1CCC2(CC1)C(=O)N(CC(=O)NCCOC)CN2c1ccccc1)c1ccccc1 (stereo not drawn)	-12%
CN1CCCCCCN(C(=O)c2ccc3ccccc3n2)[C@H]2CCC[C@H]2C1=O	6.3µM*
O=C(Nc1ccc(Cl)cc1)c1cc2c(-c3ccccc3)nn(-c3ccccc3)c2s1	1.1µM*
CCOc1ccccc1NC(=O)c1sc2nc3c(cc2c1N)CN(Cc1ccccc1)CC3	10µM*
CS(=O)(=O)N(C1CCOCC1)C1CN(C(=O)NCc2ccccc2)C1	3%
COC1CCOC2(CCN(C(=O)Nc3ccccc3F)CC2)C1 (stereo not drawn)	9%
O=C(CN1CCN(c2nccc(-c3cccnc3)n2)CC1)N1CCOCC1	-29%
COc1ccc(-c2ccnc(N[C@H]3CO[C@H]4[C@@H]3OC[C@@H]4NC(=O)CC3(CC(=O)O)CCCC3)n2)cc1	-4%
CCCC(=O)N1Cc2ccccc2CC2(CCN(Cc3ccncc3)C2)C1 (stereo not drawn)	11µM*
CCc1ccc(C2C(C(=O)Nc3ccccc3OC)=C(C)Nc3nc(SCc4ccccc4)nn32)cc1 (stereo not drawn)	-9%
O=C1NC2(CCN(C(=O)c3ccc(Cl)cc3)CC2)CC1c1ccccc1 (stereo not drawn)	-18%
COc1ccc(-c2nc3c(c(=O)[nH]2)CCN(C(=O)Nc2ccc(C)cc2C)C3)cc1	i
Cc1cccn2c(=O)c(C(=O)NCCc3ccccc3)c(O)nc12	28%
Cc1ccccc1Cn1cc(-c2ccncc2)cc1C(=O)N1CCN(c2ccccc2)CC1	3.5µM*
O=C1NCCCCCCN(C(=O)Cc2cccnc2)[C@@H]2CCC[C@H]12	18%
COc1cccc(C(=O)N2CCCCC23Cc2ccccc2NC3=O)c1 (stereo not drawn)	-23%[44.1 µM]
C[C@@H](NC(=O)c1cccnc1)c1onc(-c2cccnc2)c1C(=O)O	20%[44.1 µM]
COc1ccc(CN2CC(Oc3ccc(F)cc3C)C2)cc1	11µM*
CCOC(=O)CNC(=O)N1CCN(S(=O)(=O)c2ccc3c(ccn3C)c2)CC1	-8%
COCc1nnc2n1CCC(NC(=O)c1sc(C)nc1C)CC2 (stereo not drawn)	i
CCCC(=O)Nc1ccc(C(=O)N2CCc3nc(C)n(C)c(=O)c3CC2)cc1	4%
SMILES	Pf Dd2 growth
Cc1ccc(NC(=O)C(=O)NCC(c2cccnc2)N2CCN(Cc3ccccc3)CC2)cc1F (stereo not drawn)	8.9µM*
C[S+](=O)([O-])c1ccc(-c2nc(C(=O)N3CCN(c4ncccn4)CC3)n3ccncc23)cc1	11µM*
CC(C)C(=O)Nc1ccc2nc(SCC(=O)N3CCOCC3)sc2c1	5%
Cc1ccc(S(=O)(=O)c2nc(-c3cccc(C)c3)oc2N2CCN(c3ccccc3)CC2)cc1	10µM*
CCc1ccc(CNC(=O)c2nn(-c3ccc(C)cc3)c(=O)c3c2c2ccccc2n3C)cc1	3%
COc1ccc(CNC(=O)c2ccc3c(c2)N(Cc2ccccc2)CCS3)cc1	-6%
CC(=O)c1cc2c(cc1N/C(=N/S(=O)(=O)c1ccc(C)cc1)c1ccccc1)OCO2	-24%
CC(=O)Nc1ccc(Nc2ccc3cc(S(=O)(=O)N4CCCCC4)ccc3n2)cc1	i
O=C(NCC1(COc2cccnc2)C[C@@H](O)[C@@H](O)C1)C1CC1 (stereo partly drawn)	7.9µM*
Cc1ccc(S(=O)(=O)Cc2noc([C@@H]3C[C@@H](O)CN3Cc3ccc(S(C)(=O)=O)cc3)n2)cc1	-22%
COC(=O)c1ccccc1NC(=O)CCC(=O)N1CC(C)Sc2ccccc21 (stereo not drawn)	-9%
CCOC(=O)c1c(C)[nH]c(C)c1S(=O)(=O)N1CCCC(C(=O)N2CCN(c3cc(C)ccc3C)CC2)C1 (stereo not drawn)	1.3µM*
CCN1CCSc2ccc(C(=O)NCc3ccc(OC(C)C)cc3)cc21	17%
CCOc1ccccc1NC(=O)C1CCC(CNS(=O)(=O)c2ccc3c(c2)CCCC(=O)N3)CC1 (stereo not drawn)	23%
CCN(CCCNC(=O)c1cc2c(=O)[nH]c3ccc(C)cc3c2s1)Cc1ccccc1	7.9µM*
COc1cccc(-c2nnc(-c3ccccc3NC(=O)c3ccc(F)cc3F)o2)c1	46%
CCOC(=O)CC(NC(=O)CCc1c(C)nc2c(c(C)nn2-c2ccc(C)c(C)c2)c1C)c1ccc(C)cc1 (stereo not drawn)	4.5µM*
Cc1cc(C)cc(C(=O)Nc2ccc(-c3cn4cccnc4n3)cc2)c1	-8%
O=C(Nc1ccc(F)cc1)c1ccc2cncn2c1	-11%[44.1 µM]
Cc1cccc(C(=O)N2CCCC2c2nc(C3CCOCC3)no2)c1 (stereo not drawn)	-8%

Source: PubChem BioAssay (National Center for Advancing Translational Sciences (NCATS))
